Shown are actives, neighbours in structure and some others; about 4.8% of the full set was active somewhere.
SMARCA2 activ = SMARCA2 function activation, primary screen; activation, % at 9.1 µM; 370,000 tested, 1% active; MG213 cells, MMTV-luciferase reporter, dexamethasone, overnight; in the data active means activation above about 7.8%;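 further: 0% = vehicle wells and 100% = reference activator wells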
hcDAF12 agonist = activators of H. contortus DAF-12 nuclear receptor; HEK293 hcDAF-12 lit1-tk-luc reporter, luminescence; 0% DMSO, 100% Δ7-dafachronic acid; activation, % at 6.8 µM; 370,000 tested, 1.4% active; AID 652067;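 active means activation above the mean of all tested compounds plus 3 SD, cut at about 5.5% in these data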;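 further: 100% = response to 3 µM Δ7-dafachronic acid high control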
DAX1 inh-1 = DAX1 (NR0B1) inhibition, primary screen; AID 652010; 370,000 tested, 1.1% active; HEK293T StAR-luciferase reporter, SF-1/DAX-1 repression relief; inhibition, % at 6.8 µM;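 active means inhibition above the mean over all tested compounds plus 3 SD, cut at about 3.6% in these data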;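 further: 0% = DAX-1 cells with DMSO and 100% = cells lacking DAX-1 with DMSO; higher inhibition means more luminescence from relief of DAX-1 repression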
ssDAF-12 act = activates DAF-12 receptor from parasite S. stercoralis. AID 652126. HEK293 ssDAF-12/GRIP1 lit1-tk-luc reporter, luminescence; % of 3 µM dafachronic acid response. 370,000 tested, 1% active. activation, % at 6.8 µM;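 active means activation above the mean over all tested compounds plus 3 SD, cut at about 0.9% in these data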;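 further: 0% = DMSO-only wells and 100% = 3 µM delta7-dafachronic acid wells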
DAX1 inh-2 = NR0B1 (DAX1) inhibition. AID 504766. 340,000 tested, 0.99% active. HEK293 Gal4-DAX1 luciferase reporter, luminescence. inhibition, % at 6.75 µM. P51843;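 active means inhibition above the mean over all tested compounds plus 3 SD, cut at about 4.2% in these data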;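 further: 0% = DAX1-transfected cells with DMSO and 100% = empty-vector control cells with DMSO; inhibition shows as a rise in luminescence from relieved DAX1 repression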
Target sequence (P51843 207-470 limits assumed): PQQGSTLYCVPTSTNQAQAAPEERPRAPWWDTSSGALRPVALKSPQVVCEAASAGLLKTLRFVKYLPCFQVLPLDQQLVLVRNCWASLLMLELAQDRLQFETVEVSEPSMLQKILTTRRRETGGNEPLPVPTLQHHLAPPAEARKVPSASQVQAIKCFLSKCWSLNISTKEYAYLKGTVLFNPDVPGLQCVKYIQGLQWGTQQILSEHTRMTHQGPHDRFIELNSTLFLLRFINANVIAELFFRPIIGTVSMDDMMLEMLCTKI
hgDAF-12 ag = hgDAF-12 agonism, primary luciferase screen | activation, % at 6.8 µM | AID 687014 | 370,000 tested, 1.8% active | HEK293 GAL4-hgDAF12 UAS-luciferase reporter, agonist luminescence; normalized to butyrate control;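 active means activation above a cutoff set at the mean of all screened compounds plus 3 SD, cut at about 10% in these data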;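 further: 0% = DMSO wells and 100% = sodium butyrate wells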
SMARCA2 conf = confirmation of SMARCA2 (BRM) function activators; shares compounds with SMARCA2 activ; MG213 cells, MMTV-luciferase with dexamethasone, luminescence, overnight; MG213 cells expressing E1A, Rb sequestered; DMSO wells 0%, reference activator 100%; activation, % at 9.1 µM; 3,500 tested, 30% active;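 active means activation above its plate's cutoff, the mean activation of tested wells plus 3 SD, cut at about 7.9% in these data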
GAL4-VP16 Luc = counter-screen for SMARCA2 activators: GAL4-VP16 luciferase reporter activation | shares compounds with SMARCA2 activ | HEK293 GAL4-VP16 pG5luc reporter, luciferase luminescence; scaled: DMSO wells 0%, SAHA wells 100% | activation, % at 9.1 µM | 3,500 tested, 41% active;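 active means activation above the solvent-only control well mean plus 3 SD, averaged across control plates, cut at about 5.2% in these data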
* hit, by the source's call.

Screening Cc1ccc(C(=O)CSc2nc3ccccc3c(=O)[nH]2)cc1 returned SMARCA2 activ 9.6*, hcDAF12 agonist 1, DAX1 inh-1 0, ssDAF-12 act 0, DAX1 inh-2 1, hgDAF-12 ag 0, SMARCA2 conf -1 and GAL4-VP16 Luc 2.
`COc1ccc(C(=O)CSc2nc(C)cc(=O)[nH]2)cc1` gave SMARCA2 activ 2, hcDAF12 agonist 1, DAX1 inh-1 0, ssDAF-12 act -1, DAX1 inh-2 0 and hgDAF-12 ag 1.
C=CCn1c(O)c(N=NC(=S)Nc2cccc(OC)c2)c2ccccc21 was read as SMARCA2 activ 10*, hcDAF12 agonist -4, DAX1 inh-1 -2, ssDAF-12 act -2, DAX1 inh-2 -3, hgDAF-12 ag -7, SMARCA2 conf -1 and GAL4-VP16 Luc 3.
Screening C[C@H](CO)N1C[C@H](C)[C@@H](CN(C)C(=O)Nc2ccc(F)cc2)Oc2ccc(NS(C)(=O)=O)cc2C1=O returned SMARCA2 activ 0, hcDAF12 agonist 0, DAX1 inh-1 0, ssDAF-12 act -1, DAX1 inh-2 0 and hgDAF-12 ag 3.
`COc1ccc(-c2cc(C(=O)NC(Cc3cc4ccccc4[nH]3)C(=O)O)c(C)o2)cc1OC` (centres undefined) gave SMARCA2 activ 11*, hcDAF12 agonist 4, DAX1 inh-1 1, ssDAF-12 act 1, DAX1 inh-2 -1, hgDAF-12 ag 10, SMARCA2 conf 9.9* and GAL4-VP16 Luc 4.
For CCc1ccc(C(=O)Nc2nc3ccccc3[nH]2)cc1 the results were SMARCA2 activ -7, hcDAF12 agonist -4, DAX1 inh-1 -1, ssDAF-12 act -1, DAX1 inh-2 -5 and hgDAF-12 ag -12.
Screening COc1ccc(C(=O)N/N=C(/C)c2cccc(NC(=O)C(F)(F)F)c2)cc1 returned SMARCA2 activ 14*, hcDAF12 agonist -1, DAX1 inh-1 1, ssDAF-12 act -1, DAX1 inh-2 -1, hgDAF-12 ag 3, SMARCA2 conf 8 and GAL4-VP16 Luc 7.0*.
Screening CCc1ccc(OCC(=O)O/N=C(\N)c2ccncc2)cc1 returned SMARCA2 activ 3, hcDAF12 agonist 0, DAX1 inh-1 1, ssDAF-12 act -1, DAX1 inh-2 1 and hgDAF-12 ag 2.
Screening COc1ccc(NC(=O)Cc2nc3ccccc3[nH]2)cc1 returned SMARCA2 activ -1, hcDAF12 agonist 1, DAX1 inh-1 1, ssDAF-12 act 0, DAX1 inh-2 0 and hgDAF-12 ag -7.
Cc1ccccc1NC(=S)N(Cc1ccco1)C(C)c1cccs1 (centres undefined) was read as SMARCA2 activ 11*, hcDAF12 agonist 0, DAX1 inh-1 0, ssDAF-12 act -1, DAX1 inh-2 1, hgDAF-12 ag 1, SMARCA2 conf -4 and GAL4-VP16 Luc -1.
Screening COc1ccc(Nc2cc(Nc3ccccc3)ncn2)cc1 returned SMARCA2 activ 14*, hcDAF12 agonist 6.0*, DAX1 inh-1 1, ssDAF-12 act 0, DAX1 inh-2 1, hgDAF-12 ag 6, SMARCA2 conf 6 and GAL4-VP16 Luc 11*.
For COC(=O)Nc1nnc(-c2ccc(OC)cc2)s1 the results were SMARCA2 activ 8.1*, hcDAF12 agonist 1, DAX1 inh-1 1, ssDAF-12 act 0, DAX1 inh-2 3, hgDAF-12 ag 13*, SMARCA2 conf 6 and GAL4-VP16 Luc 5.2*.
For C=CCn1c(C)cc(C(=O)CSc2nc3ccccc3c(=O)[nH]2)c1C the results were SMARCA2 activ 0, hcDAF12 agonist -1, DAX1 inh-1 1, ssDAF-12 act -1, DAX1 inh-2 -1 and hgDAF-12 ag 4.
For Cc1ccc(N=Nc2c(N)nn3c(N)c(C#N)c(C)nc23)cc1 the results were SMARCA2 activ -1, hcDAF12 agonist 0, DAX1 inh-1 1, ssDAF-12 act -1, DAX1 inh-2 2 and hgDAF-12 ag 2.
O=C(Nc1ccc2oc(-c3ccccc3Cl)nc2c1)c1cncc(Br)c1 was read as SMARCA2 activ 8.1*, hcDAF12 agonist 1, DAX1 inh-1 0, ssDAF-12 act -2, DAX1 inh-2 1, hgDAF-12 ag 5, SMARCA2 conf 0 and GAL4-VP16 Luc 5.
